Measurements from PubChem BioAssay.
Active and inactive are the calls of the source.

What was measured:
[1] = optical density shifts of acrAB sulA E. coli – strain DRC41, OD650, 48 h, E. coli filamentation inducer project, primary screen (AID 1152); settings: higher = more signal, called active from +8 up or from −8 down;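 also: E. coli MC1000 strain DRC41 lacking acrAB efflux pump and sulA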
[2] = probe aLefty1 binding on compound microarray – biochemical, small-molecule microarray, 635/667 nm fluorescence, primary screen (AID 1153); settings: higher = more signal;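 also: score merges spot fluorescence with signal-to-noise ratio from the scanned slide images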
[3] = plasmodial surface anion channel blockers, osmotic lysis – cell-based, P. falciparum Indochina, OD700, 1 h, primary screen (AID 1154); settings: P. falciparum Indochina infected RBC osmotic lysis, higher = more signal, called active from +8 up or from −8 down
[4] = plasmodial surface anion channel blockers, osmotic lysis – cell-based, P. falciparum Indochina, OD700, 2 h, primary screen (AID 1155);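 also: lysis reports solute entry through the parasite surface anion channel PSAC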; settings: P. falciparum Indochina infected erythrocytes, higher = more signal, called active from +8 up or from −8 down
[5] = changes in parasitized red cell lysis, either direction – P. falciparum Indochina, OD700, 3 h, PSAC antagonist project, primary screen (AID 1156); settings: P. falciparum-infected erythrocytes, osmotic lysis, higher = more signal, called active from +8 up or from −8 down
[6] = plasmodial surface anion channel blockers, osmotic lysis – cell-based, P. falciparum Indochina, OD700, 18 h, primary screen (AID 1157); settings: P. falciparum Indochina infected erythrocytes, osmotic lysis OD700, 18 h; higher = more signal, called active from +8 up or from −8 down
[7] = S6 kinase pathway phospho-S6 level changes – cell-based, A549, cytoblot, luminescence, serum-stimulated, primary screen (AID 1158); settings: 5 h, higher = more signal;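 also: serum-stimulated A549 lung adenocarcinoma cells; signal is phosphorylated S6 detected by cytoblot immunostaining with HRP secondary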
[8] = target: NADPH oxidase 2 (Homo sapiens) (UniProt P04839); assay: compounds shifting NOX2 Amplex Red fluorescence – cell-based, HEK293-NOX2, PMA-stimulated, NOX inhibitor project, primary screen (AID 1159); settings: 45 min, higher = more signal, called active from +8 up or from −8 down; also: test concentration not given here
[9] = target: NADPH oxidase 4 (Homo sapiens) (UniProt Q9NPH5); assay: compounds shifting NOX4 Amplex Red fluorescence – cell-based, HEK293-NOX4, tetracycline-induced, NOX inhibitor project, primary screen (AID 1160); settings: HEK293-NOX4, Amplex Red H2O2 fluorescence, 45 min; higher = more signal, called active from +8 up or from −8 down
[10] = target: NADPH oxidase 5 (Homo sapiens) (UniProt Q96PH1); assay: compounds shifting NOX5 Amplex Red fluorescence – cell-based, HEK293-NOX5, NOX inhibitor project, primary screen (AID 1161); settings: HEK293-NOX5, ionomycin, 45 min, higher = more signal
Chain of NADPH oxidase 5 (Homo sapiens) (Q96PH1 whole entry, looked up): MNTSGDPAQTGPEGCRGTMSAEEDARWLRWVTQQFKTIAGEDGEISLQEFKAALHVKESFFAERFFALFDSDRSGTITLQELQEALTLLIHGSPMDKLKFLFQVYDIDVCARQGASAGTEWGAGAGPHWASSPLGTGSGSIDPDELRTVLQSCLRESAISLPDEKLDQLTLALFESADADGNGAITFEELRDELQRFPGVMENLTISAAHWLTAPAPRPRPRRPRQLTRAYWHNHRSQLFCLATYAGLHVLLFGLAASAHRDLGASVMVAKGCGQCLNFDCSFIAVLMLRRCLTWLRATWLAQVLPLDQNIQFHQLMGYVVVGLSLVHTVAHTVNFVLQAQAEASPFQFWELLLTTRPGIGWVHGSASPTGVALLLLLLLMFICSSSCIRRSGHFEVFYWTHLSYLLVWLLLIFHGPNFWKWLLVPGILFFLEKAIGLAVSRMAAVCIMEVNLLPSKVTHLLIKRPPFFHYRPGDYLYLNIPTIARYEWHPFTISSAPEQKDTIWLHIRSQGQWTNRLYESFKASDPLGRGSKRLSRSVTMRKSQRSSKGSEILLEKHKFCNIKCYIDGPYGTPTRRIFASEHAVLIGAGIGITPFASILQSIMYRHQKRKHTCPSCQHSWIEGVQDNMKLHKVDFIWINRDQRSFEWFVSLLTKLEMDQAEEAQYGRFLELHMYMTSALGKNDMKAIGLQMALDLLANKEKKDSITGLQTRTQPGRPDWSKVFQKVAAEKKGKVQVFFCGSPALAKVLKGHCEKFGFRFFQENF

Chain of NADPH oxidase 2 (Homo sapiens) (P04839 whole entry, looked up): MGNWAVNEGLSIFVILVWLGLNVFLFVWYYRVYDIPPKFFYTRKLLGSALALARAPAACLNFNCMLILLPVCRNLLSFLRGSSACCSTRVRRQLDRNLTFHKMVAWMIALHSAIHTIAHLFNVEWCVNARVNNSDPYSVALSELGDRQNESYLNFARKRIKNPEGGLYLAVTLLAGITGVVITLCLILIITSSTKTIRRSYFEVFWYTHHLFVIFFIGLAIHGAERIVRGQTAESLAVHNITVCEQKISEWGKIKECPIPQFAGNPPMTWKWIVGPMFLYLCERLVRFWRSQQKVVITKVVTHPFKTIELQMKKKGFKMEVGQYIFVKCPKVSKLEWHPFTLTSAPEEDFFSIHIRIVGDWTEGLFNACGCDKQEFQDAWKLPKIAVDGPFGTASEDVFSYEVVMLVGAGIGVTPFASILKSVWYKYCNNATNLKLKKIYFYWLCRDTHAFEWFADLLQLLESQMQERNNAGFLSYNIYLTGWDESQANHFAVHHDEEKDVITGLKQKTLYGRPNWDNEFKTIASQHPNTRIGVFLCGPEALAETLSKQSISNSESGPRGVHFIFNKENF
Chain of NADPH oxidase 4 (Homo sapiens) (Q9NPH5 whole entry, looked up): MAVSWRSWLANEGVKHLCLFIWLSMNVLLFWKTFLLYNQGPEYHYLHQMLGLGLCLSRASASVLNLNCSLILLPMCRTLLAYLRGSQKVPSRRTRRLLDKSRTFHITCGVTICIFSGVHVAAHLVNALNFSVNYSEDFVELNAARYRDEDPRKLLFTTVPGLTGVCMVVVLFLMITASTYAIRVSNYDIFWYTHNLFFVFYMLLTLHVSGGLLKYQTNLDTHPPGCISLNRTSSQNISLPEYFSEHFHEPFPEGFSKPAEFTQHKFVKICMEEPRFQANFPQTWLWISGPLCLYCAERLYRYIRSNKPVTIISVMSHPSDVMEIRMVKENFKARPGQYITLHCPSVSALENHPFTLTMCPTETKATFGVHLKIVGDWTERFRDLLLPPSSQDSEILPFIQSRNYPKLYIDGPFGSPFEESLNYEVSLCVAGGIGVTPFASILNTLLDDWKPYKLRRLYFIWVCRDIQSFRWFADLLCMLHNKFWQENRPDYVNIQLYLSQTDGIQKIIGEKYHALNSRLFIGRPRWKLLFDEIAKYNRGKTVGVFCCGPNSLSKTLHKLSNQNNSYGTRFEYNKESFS

| Compound | z-score [1] | composite z-score [2] | z-score [3] | z-score [4] | z-score [5] | z-score [6] | z-score [7] | z-score [8] | z-score [9] | z-score [10] |
| --- | --- | --- | --- | --- | --- | --- | --- | --- | --- | --- |
| CC(CO)N1C(=O)[C@@H]2[C@H]3C(=O)OCC=C[C@H]3OC23C=CCN(CCN2CCOCC2)C(=O)[C@@H]13 (stereo not given in full) | -1.06 (inactive) | -0.482 | 0.158 (inactive) | -0.358 (inactive) | -0.0103 (inactive) | -0.255 (inactive) | -0.471 | 0.381 (inactive) | 0.194 (inactive) | 1.2 |
| CCCNC(=O)[C@@]1(c2ccc([N+](=O)[O-])cc2)CC(=O)N(C2CCCCC2)[C@@H]1c1ccc(CO)cc1 | 0.774 (inactive) | 0.062 | 2.1 (inactive) | 1.01 (inactive) | 1.21 (inactive) | 0.988 (inactive) | -0.002 | 0.325 (inactive) | 0.901 (inactive) | 0.877 |
| O=C1OCC=C[C@H]2OC34C=CCN(Cc5ccccc5)C(=O)[C@H]3N(CCCCCCO)C(=O)[C@@H]4[C@@H]12 (stereo not given in full) | 2.56 (inactive) | -0.152 | 0.987 (inactive) | -0.567 (inactive) | -0.368 (inactive) | -0.924 (inactive) | 1.02 | 1.22 (inactive) | -0.272 (inactive) | 1.87 |
| CC(C)C[C@@H]1NC(=O)[C@@H]2C[C@H](C(=O)NCCCCN(C)C)[C@H](c3cccc(OCCO)c3)N2C1=O | 0.471 (inactive) | 0.0945 | 4.21 (inactive) | 0.239 (inactive) | 0.931 (inactive) | 0.128 (inactive) | 0.422 | 1.46 (inactive) | 1.13 (inactive) | 0.903 |
| CCCCCCCCCCC(O)C1C=CC2C(=O)N(C)C(=O)C2N1Nc1ccc([N+](=O)[O-])cc1[N+](=O)[O-] (stereo not given) | -1.97 (inactive) | 0.407 | 13.8 (active) | 4.31 (inactive) | -0.607 (inactive) | 2.59 (inactive) | -0.506 | 0.402 (inactive) | 0.328 (inactive) | -0.414 |
| CCOC(=O)c1ccc(NC(=O)O[C@H]2[C@H](OC(=O)Nc3ccc4c(c3)OCO4)[C@@H](OC(=O)Nc3ccc4c(c3)OCO4)[C@@H](OC)O[C@@H]2CO)cc1 | 0.113 (inactive) | 0.325 | 10.4 (active) | 1.31 (inactive) | 0.843 (inactive) | 0.593 (inactive) | 0.0796 | -3.35 (inactive) | -0.689 (inactive) | -1.77 |
| C=C[C@@H](COC(C)=O)N(C(=O)OC(C)(C)C)S(=O)(=O)c1ccc(Br)cc1 | 0.336 (inactive) | -0.105 | 0.478 (inactive) | -0.145 (inactive) | 0.14 (inactive) | 0.0566 (inactive) | -0.178 | -1.47 (inactive) | -0.744 (inactive) | -1.23 |
| COC(=O)Cn1c(C(=O)N(C)C)cc2c1C[C@H]1CN(C(=O)c3ccccc3)[C@@](Cc3ccc(F)cc3)(C(=O)OC)[C@@H]21 | -1.25 (inactive) | 0.523 | 0.628 (inactive) | 0.238 (inactive) | 0.13 (inactive) | 0.52 (inactive) | -0.38 | 0.174 (inactive) | -0.765 (inactive) | -1.26 |
| N#Cc1ccc(NN2C(C(O)c3ccc(F)cc3)C=CC3C(=O)N(c4ccccc4)C(=O)C32)cc1 (stereo not given) | -0.922 (inactive) | 1.03 | 8.09 (active) | 1.4 (inactive) | 1.36 (inactive) | 1.29 (inactive) | -0.491 | -1.33 (inactive) | -4.55 (inactive) | -2.9 |
| COCC1=C2[C@@H](CCc3ccccc3)OB(O)C[C@@H]2[C@@H]2C(=O)C=CC(=O)[C@@H]2C1 | -0.204 (inactive) | -0.0386 | 2.09 (inactive) | -0.122 (inactive) | -0.623 (inactive) | -0.0621 (inactive) | 0.154 | -0.109 (inactive) | -0.383 (inactive) | 1.01 |
| COC(=O)CCCCCCC(=O)Nc1ccc(NC(=O)CCCC[P+](c2ccccc2)(c2ccccc2)c2ccccc2)cc1 | -12.4 (active) | -0.0601 | 25.6 (active) | 9.83 (active) | 1.95 (inactive) | 1.43 (inactive) | 0.274 | -0.765 (inactive) | 0.429 (inactive) | 0.0901 |
| COc1ccc(NC(=O)O[C@H]2[C@H](OC(=O)Nc3ccccc3)[C@H](OC(=O)Nc3ccccc3)[C@@H](OC)O[C@@H]2CO)cc1 | -1.37 (inactive) | 0.457 | 8.18 (active) | 1.26 (inactive) | -0.329 (inactive) | 0.889 (inactive) | 0.0488 | 0.824 (inactive) | -0.11 (inactive) | -0.922 |
| CC(C)N1CC=CC23O[C@@H]4C=CCOC(=O)[C@@H]4[C@H]2C(=O)N(CCCO)[C@@H]3C1=O (stereo not given in full) | 2.97 (inactive) | -0.14 | 1.08 (inactive) | 0.0983 (inactive) | 0.976 (inactive) | -0.137 (inactive) | 1.89 | 0.0484 (inactive) | -1.52 (inactive) | -1.36 |
| C=C(C)C1CCC(C(O)C2C=CC3C(=O)N(C)C(=O)C3N2N2CCCCC2)CC1 (stereo not given) | -1.09 (inactive) | 0.336 | 1.23 (inactive) | 0.737 (inactive) | 0.302 (inactive) | 1.37 (inactive) | -1.41 | -0.128 (inactive) | 0.773 (inactive) | 0.0159 |
| O=C1NC(=O)C2C1C=CC(C(O)c1c(F)cccc1Cl)N2Nc1ccc(Cl)cc1Cl (stereo not given) | -3.86 (inactive) | 0.501 | 3.9 (inactive) | 0.914 (inactive) | -0.87 (inactive) | 1.17 (inactive) | -1.27 | 0.295 (inactive) | -5.4 (inactive) | -2.57 |
| COC(=O)[C@@]1(Cc2ccc(F)cc2)[C@H]2c3cc(C(=O)N(C)C)n(CCc4ccc(O)c(OC)c4)c3C[C@H]2CN1C(=O)c1ccccc1 | -1.22 (inactive) | 1.63 | -0.951 (inactive) | 0.236 (inactive) | -0.722 (inactive) | 0.667 (inactive) | -0.824 | -0.0241 (inactive) | -0.627 (inactive) | -0.245 |
| COCCCNC(=O)[C@@]1(Cc2ccccc2N=[N+]=[N-])N=C(c2ccc(OCCCO)cc2)O[C@H]1c1ccccc1 | -0.3 (inactive) | 0.535 | 21.5 (active) | 4.21 (inactive) | 1.28 (inactive) | 1.4 (inactive) | 0.796 | -2.06 (inactive) | -0.374 (inactive) | -1.63 |
| NC(=O)NCC#Cc1ccc2c(c1)[C@]1(C(=O)N2)[C@H](C(=O)O)[C@H]2C(=O)O[C@H](c3ccccc3)[C@H](c3ccccc3)N2[C@@H]1c1ccc(OCCO)cc1 | 0.215 (inactive) | -0.147 | 3.93 (inactive) | 0.523 (inactive) | 0.643 (inactive) | 0.247 (inactive) | 0.235 | 2.78 (inactive) | 1.14 (inactive) | -0.0124 |
| C=C(C)[C@@H]1CC=C(C(O)C2C=CC3C(=O)N(c4ccccc4)C(=O)C3N2Nc2ccccc2F)CC1 (stereo not given in full) | -1.79 (inactive) | 0.744 | 0.19 (inactive) | 1.01 (inactive) | 0.039 (inactive) | 1.1 (inactive) | -1.23 | 0.032 (inactive) | -1.64 (inactive) | -2.14 |
| COC(=O)C1=CC(CCCO)=CC(C2CC2)N(C)C=C1C(=O)OC (stereo not given) | 1.22 (inactive) | -0.35 | 0.731 (inactive) | -0.59 (inactive) | 0.482 (inactive) | -1.41 (inactive) | 1.83 | -0.463 (inactive) | -0.122 (inactive) | 0.663 |
| NC(N)=NCCCn1cc(CNC(=O)[C@@H](N)Cc2ccccc2)nn1 | -0.929 (inactive) | -0.0171 | -0.174 (inactive) | 0.0333 (inactive) | -0.561 (inactive) | 0.36 (inactive) | 0.243 | -2 (inactive) | 0.227 (inactive) | -0.264 |
| [N-]=[N+]=NCc1ccccc1C[C@@]1(C(=O)N2CCOCC2)N=C(c2ccc(OCCCO)cc2)O[C@@H]1c1ccccc1 | 0.083 (inactive) | 0.276 | 27 (active) | 17.1 (active) | 2.37 (inactive) | 0.889 (inactive) | 2.41 | -4.45 (inactive) | -1.12 (inactive) | -2.14 |
| CN(C)C(=O)[C@]1(CCS(=O)(=O)c2ccccc2)N=C(c2ccc(OCCCO)cc2)O[C@@H]1c1ccccc1N=[N+]=[N-] | -0.0791 (inactive) | 0.382 | 31.2 (active) | 27.2 (active) | 2.03 (inactive) | 6.58 (inactive) | 0.178 | 0.502 (inactive) | 1.64 (inactive) | 1.24 |
| O=C1NC(=O)C2C1C=CC(C(O)c1cccc3ccccc13)N2Nc1ccc(Cl)cc1Cl (stereo not given) | -1.85 (inactive) | 0.505 | 1.98 (inactive) | 0.994 (inactive) | -2.46 (inactive) | 1.42 (inactive) | -1.11 | -1.37 (inactive) | -6.34 (inactive) | -3.5 |
| COCCOC(=O)N1C(=O)[C@@]2(c3cc(C#Cc4ccc(OC)cc4)ccc31)[C@H](c1ccc(O)cc1)N1[C@H](c3ccccc3)[C@H](c3ccccc3)OC(=O)[C@H]1[C@@H]2C(=O)N1CCCCCCC1 | -0.329 (inactive) | 2.12 | 0.0963 (inactive) | 0.0379 (inactive) | -1.3 (inactive) | -0.0483 (inactive) | -0.307 | 0.877 (inactive) | 0.482 (inactive) | 0.391 |
| Cc1ccc(S[C@]2(C(=O)NCC(F)(F)F)CC(=O)N(C3CCCCC3)[C@@H]2c2ccc(CO)cc2I)cc1 | 0.439 (inactive) | -0.0879 | 4.35 (inactive) | 1.29 (inactive) | -0.178 (inactive) | 0.524 (inactive) | -0.283 | 1.04 (inactive) | 0.661 (inactive) | 2.07 |
